Measurements as given in PubChem BioAssay AID1851 (National Center for Advancing Translational Sciences (NCATS), 2009).
Out of some 16,000 compounds screened, about 2,600 (16%) were called active. Not shown: some 20% with an inconclusive outcome. The call rests on the fitted dose curve; in most records, active means well fitted curve in the direction sought with a large enough effect; inconclusive means small, poorly fitted or top-dose-only effect, or effect the other way; inactive means no such curve, though single readings can be large or run the other way. The list is a sample of the results.

biological target: Cytochrome P450 2D6 (Homo sapiens) (UniProt P10635); test: Cytochrome panel assay with activity outcomes; conditions: recombinant CYP, pro-luciferin dealkylation, luminescence, p450-cyp2d6; series mostly up to 57.1 µM
On the % scale 0 is the no-effect control and ±100 the full control effect.

Cytochrome P450 2D6 (Homo sapiens), sequence (P10635 whole entry, looked up): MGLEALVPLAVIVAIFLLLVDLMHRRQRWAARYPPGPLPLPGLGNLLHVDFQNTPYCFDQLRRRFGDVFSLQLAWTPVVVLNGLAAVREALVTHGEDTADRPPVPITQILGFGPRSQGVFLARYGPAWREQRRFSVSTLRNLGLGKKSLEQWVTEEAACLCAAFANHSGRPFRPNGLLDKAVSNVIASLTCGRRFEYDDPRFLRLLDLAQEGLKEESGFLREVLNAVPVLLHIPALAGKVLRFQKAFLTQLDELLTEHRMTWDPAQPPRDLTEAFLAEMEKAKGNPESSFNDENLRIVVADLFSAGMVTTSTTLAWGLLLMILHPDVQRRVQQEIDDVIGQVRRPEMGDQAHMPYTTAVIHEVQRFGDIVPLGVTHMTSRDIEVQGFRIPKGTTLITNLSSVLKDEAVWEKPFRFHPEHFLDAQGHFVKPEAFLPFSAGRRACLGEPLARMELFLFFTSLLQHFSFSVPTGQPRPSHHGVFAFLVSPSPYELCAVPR

SMILES	AC50	activity, negative = inhibition
CCN1C(=O)/C(=C/C=C2/SCCN2C)SC1=S	inactive	
COCOc1cc(OC)ccc1C(=O)/C=C\c1ccc2c(c1)OCO2	3.98 µM (active)	
O=C(CSc1nnc(-c2ccccc2)n1-c1ccccc1)c1cccs1	2.51 µM (active)	
CC1CCCN(C(=O)c2sc3cc([N+](=O)[O-])ccc3c2Cl)C1 (centres undefined)	10 µM (active)	
O=C(O)/C(=C\c1ccccc1)Cc1ccccc1		-3.61% [at 11.4 µM] (inactive)
N#C/C(=C\N1CCNC1=S)C(=O)c1ccc2ccccc2c1		-0.81% [at 11.4 µM] (inactive)
CN(C)CCSCCO		7.16% [at 11.4 µM] (inactive)
C#C[C@@]1(OC(C)=O)CC[C@@H]2[C@@H]3CCC4=C[C@@H](OC(C)=O)CC[C@H]4[C@H]3CC[C@]21C		-7.92% [at 25.6 µM] (inactive)
Nc1ncnc2nc(N3CCN(CCO)CC3)[nH]c12		6.88% [at 11.4 µM] (inactive)
COCC(=O)O[C@]1(CCN(C)CCCc2nc3ccccc3[nH]2)CCc2cc(F)ccc2[C@@H]1C(C)C	0.316 µM (active)	
O=C(NNC(=O)c1sc2ccccc2c1Cl)Nc1ccc(Cl)cc1	inactive	
OCCn1cnc2c(SCc3ccccc3)ncnc21		-0.741% [at 11.4 µM] (inactive)
Cc1[nH]n(-c2ccc(S(=O)(=O)O)cc2)c(=O)c1N=Nc1ccccc1		16.9% [at 11.4 µM] (inactive)
C[N+]1(CCC[N+]2(C)C[C@H]3[C@H](C2)[C@H]2C=C[C@@H]3CC2)CCOCC1 (some centres undefined)		-2.37% [at 11.4 µM] (inactive)
CC(C)Cn1c(=O)n(C)c(=O)c2[nH]cnc21	inactive	
COc1ccc(NC(=O)c2ccc(C(=O)c3cc(OC)ccc3OC)cc2)cc1	inactive	
COc1ccc(-n2cnnc2)cc1	inactive	
N#CCCn1c(=O)c(-c2ccc(F)cc2)nc2cnc(OCc3ccccc3)nc21	inactive	
Cc1cccc(C(=O)c2ccccc2C(=O)O)c1O	inactive	
CC(NC(=O)c1ccccc1)c1nc2ccccc2n1Cc1ccccc1F (centres undefined)	14.1 µM (active)	
N=c1ccn2c(n1)O[C@@H]1[C@@H](O)[C@H](CO)O[C@H]12	inactive	
Cc1ccccc1-c1nc(Nc2ccncc2)c2ccccc2n1	inactive	
O=C(O)/C=C\c1ccc(Cn2ccnc2)cc1		0.822% [at 25.6 µM] (inactive)
O=C(Nc1nnc(SCc2ccc(Cl)cc2)s1)c1ccco1	inactive	
COc1cccc(-c2nccc(NCc3ccccc3)n2)c1	1 µM (active)	

SMILES	AC50	activity, negative = inhibition
COc1ccc(O)c(/C=N/NC(=O)CSc2nnc(C)n2-c2ccccc2)c1	inactive	
C=CCn1c(=O)c2c(nc(-c3ccc(S(=O)(=O)O)cc3)n2C)n(C)c1=O	inactive	
CCCCN=c1sc(C(=O)OC)cc(=O)n1CCCC	inactive	
CC(C)(C)c1ccc(C2CC2C(=O)N/N=C\c2cc3ccccc3nc2Cl)cc1 (centres undefined)	inactive	
N#Cc1ccc(CN2CCCC3(CCN(C(=O)c4ccncc4)CC3)C2)cc1	inactive	
CCOc1ccc(Cc2nccc3cc(OCC)c(OCC)cc23)cc1OCC	inactive	
CCOc1ccc(N/N=C(/C#N)C(N)=O)cc1	inactive	
C[C@@](N)(C(=O)O)c1ccc(S(=O)(=O)O)cc1	inactive	
CCc1ccc(N2C(=O)/C(=C/c3cccs3)N(CC(=O)OC)C2=S)cc1	0.794 µM (active)	
Cc1ccccc1OCC(O)Cn1c2ccccc2c2ccccc21 (centres undefined)	0.891 µM (active)	
Nc1c(-c2ccccc2)cnn1-c1cccc([N+](=O)[O-])c1	inactive	
C[C@H](N)C(=O)O	inactive	
Cc1ccc(-c2nnc(-c3ccc4ccccc4c3)o2)cc1		3.58% [at 11.4 µM] (inactive)
Cc1noc(C)c1C(=O)N1CCC2(CCCN(Cc3ccccc3)C2)CC1	inactive	
COc1ccc(C(=O)N2CCC3(CCCN(CC(C)C)C3)CC2)cc1	inactive	
C[C@@H](N=C(N)N)C(=O)O		9.93% [at 11.4 µM] (inactive)
CC(C)=CCC/C(C)=C/CO/N=C1/C[C@@H](O)[C@@H](O)[C@@H]2[C@@H]3C(=O)N(C[C@@H]4CCCO4)C(=O)[C@H]3CC[C@H]12		-9.15% [at 11.4 µM] (inactive)
Cc1ccc2nc(NC(=O)COC(=O)c3ccc(Br)o3)sc2c1	15.8 µM (active)	
COc1ccc(C(=O)N2CCC[C@@]3(CCN(C(=O)NC(C)C)C3)C2)cc1	inactive	
C[N+](C)(C)c1ncnc2c1ncn2[C@@H]1CCCCO1		-6.66% [at 11.4 µM] (inactive)
CC(C)(C)Nc1nc(N2CCCC2)nc(N2CCCC2)n1	3.55 µM (active)	
COc1ccc(S(=O)(=O)N2CCCN(CC(=O)Nc3ccc(OC)c(Cl)c3)CC2)cc1	11.2 µM (active)	
COC(=O)[C@@]1(Cc2ccc(F)cc2)[C@H]2c3cc(C(=O)N4CCCC4)n(Cc4ccc(Cl)c(C(F)(F)F)c4)c3C[C@H]2CN1C(=O)c1ccccc1	inactive	
COc1nc(/C(N)=N/O)nc(N2CCCCC2)n1	inactive	
